Results on seven sequences are retold here after publication PMC11006913.

What all share (assay): PBM; 200 nM protein, PBS
What all share (settings): dsDNA, one strand shown

In experiment [1] the target is T1, PAX4 (Homo sapiens, UniProt O43316 9-242, R200K).
T1 sequence: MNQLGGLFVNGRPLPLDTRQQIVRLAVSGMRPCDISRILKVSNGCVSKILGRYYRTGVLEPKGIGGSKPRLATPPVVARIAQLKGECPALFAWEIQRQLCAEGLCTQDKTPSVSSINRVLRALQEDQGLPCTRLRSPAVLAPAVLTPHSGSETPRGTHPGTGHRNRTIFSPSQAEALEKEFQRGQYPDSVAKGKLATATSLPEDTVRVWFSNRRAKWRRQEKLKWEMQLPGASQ

The target in experiment [2] is T2, PAX4 (Homo sapiens, UniProt O43316 9-242).
T2 sequence: T1 sequence with K192R

Experiment [3] has as its target MSX2 (Homo sapiens, UniProt P35548 130-214, R199I).
Experiment [4] addresses T3, PAX4 (Homo sapiens, UniProt O43316 9-242, R200Q).
T3 sequence: T1 sequence with K192Q

Experiment [5] concerns the target T4, PAX4 (Homo sapiens, UniProt O43316 9-242, F177V).
T4 sequence: T1 sequence with F169V, K192R

Experiment [6] deals with MSX2 (Homo sapiens, UniProt P35548 130-214).
Experiment [7] deals with T5, PAX4 (Homo sapiens, UniProt O43316 9-242, F177Y).
T5 sequence: T1 sequence with F169Y, K192R

The target in experiment [8] is MSX2 (Homo sapiens, UniProt P35548 130-214, F161Y).
The target in experiment [9] is T6, PAX4 (Homo sapiens, UniProt O43316 9-242, R227W).
T6 sequence: T1 sequence with K192R, R219W

The target in experiment [10] is T7, NKX2-6 (Homo sapiens, UniProt A6NCS4 118-204, R150C).
T7 sequence: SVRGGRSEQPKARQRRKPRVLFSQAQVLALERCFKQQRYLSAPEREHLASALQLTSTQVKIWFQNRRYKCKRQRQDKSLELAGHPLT

The target in experiment [11] is PITX2 (Homo sapiens, UniProt Q99697 72-157).
Experiment [12] addresses HOXD13 (Homo sapiens, UniProt P35453 263-343, T313R).
Experiment [13] deals with HOXD13 (Homo sapiens, UniProt P35453 263-343).
The target of experiment [14] is HOXD13 (Homo sapiens, UniProt P35453 263-343, T313A).

Positions count from the first letter of the chain named.

Sequence of MSX2 (Homo sapiens, UniProt P35548 130-214, F161Y) (P35548 130-214 F161Y): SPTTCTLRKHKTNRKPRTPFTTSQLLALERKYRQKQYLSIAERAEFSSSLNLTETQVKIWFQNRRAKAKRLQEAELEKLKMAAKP
Sequence of MSX2 (Homo sapiens, UniProt P35548 130-214, R199I) (P35548 130-214 R199I): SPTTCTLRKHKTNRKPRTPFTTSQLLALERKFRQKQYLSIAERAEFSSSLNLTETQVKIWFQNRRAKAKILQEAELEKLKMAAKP
Sequence of MSX2 (Homo sapiens, UniProt P35548 130-214) (P35548 130-214): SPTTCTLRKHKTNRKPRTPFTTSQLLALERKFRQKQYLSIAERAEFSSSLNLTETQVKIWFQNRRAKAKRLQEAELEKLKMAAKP
Sequence of HOXD13 (Homo sapiens, UniProt P35453 263-343, T313R) (P35453 263-343 T313R): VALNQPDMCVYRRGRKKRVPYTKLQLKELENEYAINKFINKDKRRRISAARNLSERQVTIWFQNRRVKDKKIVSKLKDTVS
Sequence of HOXD13 (Homo sapiens, UniProt P35453 263-343) (P35453 263-343): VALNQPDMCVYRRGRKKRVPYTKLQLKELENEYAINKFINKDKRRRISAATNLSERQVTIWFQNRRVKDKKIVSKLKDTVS
Sequence of HOXD13 (Homo sapiens, UniProt P35453 263-343, T313A) (P35453 263-343 T313A): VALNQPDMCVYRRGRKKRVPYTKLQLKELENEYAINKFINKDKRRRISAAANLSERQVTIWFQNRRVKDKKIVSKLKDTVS

CCCCTGGC: the binding signal in experiment [1] was 9.25 upbm affinity estimate (log intensity, higher = more binding, comparable within an allelic series); in [2], 9.29 upbm affinity estimate (log intensity, higher = more binding, comparable within an allelic series); in experiment [3], 9.36 upbm affinity estimate (log intensity, higher = more binding, comparable within an allelic series); in experiment [4], 9.32 upbm affinity estimate (log intensity, higher = more binding, comparable within an allelic series); in experiment [5], 9.09 upbm affinity estimate (log intensity, higher = more binding, comparable within an allelic series); in experiment [6] it was 9.68 upbm affinity estimate (log intensity, higher = more binding, comparable within an allelic series). For the same sequence, the binding signal in [7] is 9.12 upbm affinity estimate (log intensity, higher = more binding, comparable within an allelic series); in experiment [8] it was 9.68 upbm affinity estimate (log intensity, higher = more binding, comparable within an allelic series); in experiment [9], 9.26 upbm affinity estimate (log intensity, higher = more binding, comparable within an allelic series).

For the sequence GCCCGGCA, the binding signal in experiment [1] is 9.23 upbm affinity estimate (log intensity, higher = more binding, comparable within an allelic series); in experiment [2], 9.34 upbm affinity estimate (log intensity, higher = more binding, comparable within an allelic series); in experiment [10] it was 9.33 upbm affinity estimate (log intensity, higher = more binding, comparable within an allelic series); in experiment [4] it was 9.28 upbm affinity estimate (log intensity, higher = more binding, comparable within an allelic series); in experiment [5], 9.09 upbm affinity estimate (log intensity, higher = more binding, comparable within an allelic series); in experiment [7] it was 9.13 upbm affinity estimate (log intensity, higher = more binding, comparable within an allelic series). For the same sequence, the binding signal in [9] was 9.21 upbm affinity estimate (log intensity, higher = more binding, comparable within an allelic series).

GCCCAGCC: the binding signal in [1] was 9.23 upbm affinity estimate (log intensity, higher = more binding, comparable within an allelic series); in experiment [2] it was 9.33 upbm affinity estimate (log intensity, higher = more binding, comparable within an allelic series); in [4] it was 9.24 upbm affinity estimate (log intensity, higher = more binding, comparable within an allelic series); in experiment [11] it was 7.91 upbm affinity estimate (log intensity, higher = more binding, comparable within an allelic series); in [5] it was 9.15 upbm affinity estimate (log intensity, higher = more binding, comparable within an allelic series); in experiment [7], 9.11 upbm affinity estimate (log intensity, higher = more binding, comparable within an allelic series). The binding signal in experiment [9] was 9.23 upbm affinity estimate (log intensity, higher = more binding, comparable within an allelic series).

CCTCCCCC: the binding signal was 9.47 upbm affinity estimate (log intensity, higher = more binding, comparable within an allelic series) in [1]; 9.49 upbm affinity estimate (log intensity, higher = more binding, comparable within an allelic series) in [2]; 9.14 upbm affinity estimate (log intensity, higher = more binding, comparable within an allelic series) in experiment [12]; 9.57 upbm affinity estimate (log intensity, higher = more binding, comparable within an allelic series) in [4]; 9.51 upbm affinity estimate (log intensity, higher = more binding, comparable within an allelic series) in [13]; 9.21 upbm affinity estimate (log intensity, higher = more binding, comparable within an allelic series) in [5]. Moreover, the binding signal was 9.2 upbm affinity estimate (log intensity, higher = more binding, comparable within an allelic series) in [7]; 9.46 upbm affinity estimate (log intensity, higher = more binding, comparable within an allelic series) in [14]; 9.23 upbm affinity estimate (log intensity, higher = more binding, comparable within an allelic series) in experiment [9].

CCAGCGCC: the binding signal in [1] is 9.19 upbm affinity estimate (log intensity, higher = more binding, comparable within an allelic series); in experiment [2], 9.3 upbm affinity estimate (log intensity, higher = more binding, comparable within an allelic series); in experiment [4], 9.31 upbm affinity estimate (log intensity, higher = more binding, comparable within an allelic series); in experiment [5] it was 9.31 upbm affinity estimate (log intensity, higher = more binding, comparable within an allelic series); in [7] it was 9.23 upbm affinity estimate (log intensity, higher = more binding, comparable within an allelic series); in experiment [9] it was 9.33 upbm affinity estimate (log intensity, higher = more binding, comparable within an allelic series).

In the case of ACTAATTC, the binding signal in experiment [1] is 11.6 upbm affinity estimate (log intensity, higher = more binding, comparable within an allelic series); in [2], 12.1 upbm affinity estimate (log intensity, higher = more binding, comparable within an allelic series); in experiment [4], 11.8 upbm affinity estimate (log intensity, higher = more binding, comparable within an allelic series); in [5], 10.4 upbm affinity estimate (log intensity, higher = more binding, comparable within an allelic series); in experiment [7], 10.9 upbm affinity estimate (log intensity, higher = more binding, comparable within an allelic series); in experiment [9], 10.9 upbm affinity estimate (log intensity, higher = more binding, comparable within an allelic series).

Consider GCGAGGCC, for which the binding signal was 9.39 upbm affinity estimate (log intensity, higher = more binding, comparable within an allelic series) in experiment [1]; 9.4 upbm affinity estimate (log intensity, higher = more binding, comparable within an allelic series) in experiment [2]; 9.36 upbm affinity estimate (log intensity, higher = more binding, comparable within an allelic series) in [4]; 9.18 upbm affinity estimate (log intensity, higher = more binding, comparable within an allelic series) in experiment [5]; 9.2 upbm affinity estimate (log intensity, higher = more binding, comparable within an allelic series) in experiment [7]; 9.27 upbm affinity estimate (log intensity, higher = more binding, comparable within an allelic series) in experiment [9].
